Where “and” joins values, the source holds several entries; their conditions need not be identical. Equal values may be shown once. Inconclusive results are not listed. Where a call stands in place of a potency, no number is given. A structure can be active in one record and inactive in another. Calls of active or inactive are those of the source. Unless noted, calls follow the shape of the dose curve; as a rule, active = well fitted curve in the direction sought with a large enough effect in the repeat runs; inconclusive = weak or mixed curves; inactive = no such curve, though single readings can be large; an effect the other way counts as inactive or inconclusive.
How the values were obtained:
[1] = molecular target: Thyrotropin receptor (Homo sapiens) (UniProt P16473); assay: qHTS assay to identify small molecule antagonists of the thyroid stimulating hormone receptor (TSHR) signaling pathway (AID 1259385; calls by dose curve; also: nearly all actives have a fitted effect of over 20% in size)
Sequence of Thyrotropin receptor (Homo sapiens) (P16473 whole entry, looked up): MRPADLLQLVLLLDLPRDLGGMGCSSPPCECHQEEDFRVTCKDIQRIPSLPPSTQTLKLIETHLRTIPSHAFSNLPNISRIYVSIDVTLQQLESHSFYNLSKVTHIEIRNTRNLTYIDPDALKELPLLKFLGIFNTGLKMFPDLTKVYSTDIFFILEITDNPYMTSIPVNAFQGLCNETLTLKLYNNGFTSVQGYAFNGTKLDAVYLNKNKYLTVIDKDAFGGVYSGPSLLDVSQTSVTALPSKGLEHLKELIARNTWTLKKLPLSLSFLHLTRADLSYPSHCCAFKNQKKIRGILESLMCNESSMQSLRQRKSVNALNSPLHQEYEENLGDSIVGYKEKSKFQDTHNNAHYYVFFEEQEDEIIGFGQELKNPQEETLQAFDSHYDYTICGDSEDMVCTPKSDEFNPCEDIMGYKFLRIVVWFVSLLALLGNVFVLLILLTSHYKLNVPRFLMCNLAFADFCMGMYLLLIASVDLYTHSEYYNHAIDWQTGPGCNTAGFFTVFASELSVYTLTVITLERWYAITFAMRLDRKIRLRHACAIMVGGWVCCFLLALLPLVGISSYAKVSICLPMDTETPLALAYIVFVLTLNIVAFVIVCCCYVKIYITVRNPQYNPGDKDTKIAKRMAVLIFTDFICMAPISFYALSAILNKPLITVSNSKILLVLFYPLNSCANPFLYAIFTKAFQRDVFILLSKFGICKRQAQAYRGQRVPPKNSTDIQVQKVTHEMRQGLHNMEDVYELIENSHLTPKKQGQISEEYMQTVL
Outline: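 Antagonist mode: compound-treated TSHR-expressing HEK293 cells were stimulated with 1.5 ng/mL TSH (final) in presence of Ro20-1724 for 30 min at RT. HTRF cAMP detection after 1 h; each compound tested at 15 concentrations, triplicate.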

[2] = qHTS assay to identify small molecule agonists of the estrogen receptor alpha (ER-alpha) signaling pathway in the presence of an antagonist - cell viability counter screen (AID 1259386);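 also: cells exposed to compounds for 22 h at 37 °C before the viability read; nearly all actives have a fitted effect of over 30% in size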; also: potency is read from the fitted curve at half-maximal effect
Outline: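 Using estrogen-depleted VM7Luc4E2 cells, the 15-concentration compound series was applied together with 10.0nM ICI-182,780 and incubated 22hr at 37C/5% CO2. Cell viability was then scored by CellTiter-Fluor.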

[3] = molecular target: Progesterone receptor (Homo sapiens) (UniProt P06401); assay: qHTS assay to identify small molecule agonists of the progesterone receptor (PR) signaling pathway (AID 1346784; calls by dose curve; also: nearly all actives have a fitted effect of over 30% in size)
Sequence of Progesterone receptor (Homo sapiens) (P06401 whole entry, looked up): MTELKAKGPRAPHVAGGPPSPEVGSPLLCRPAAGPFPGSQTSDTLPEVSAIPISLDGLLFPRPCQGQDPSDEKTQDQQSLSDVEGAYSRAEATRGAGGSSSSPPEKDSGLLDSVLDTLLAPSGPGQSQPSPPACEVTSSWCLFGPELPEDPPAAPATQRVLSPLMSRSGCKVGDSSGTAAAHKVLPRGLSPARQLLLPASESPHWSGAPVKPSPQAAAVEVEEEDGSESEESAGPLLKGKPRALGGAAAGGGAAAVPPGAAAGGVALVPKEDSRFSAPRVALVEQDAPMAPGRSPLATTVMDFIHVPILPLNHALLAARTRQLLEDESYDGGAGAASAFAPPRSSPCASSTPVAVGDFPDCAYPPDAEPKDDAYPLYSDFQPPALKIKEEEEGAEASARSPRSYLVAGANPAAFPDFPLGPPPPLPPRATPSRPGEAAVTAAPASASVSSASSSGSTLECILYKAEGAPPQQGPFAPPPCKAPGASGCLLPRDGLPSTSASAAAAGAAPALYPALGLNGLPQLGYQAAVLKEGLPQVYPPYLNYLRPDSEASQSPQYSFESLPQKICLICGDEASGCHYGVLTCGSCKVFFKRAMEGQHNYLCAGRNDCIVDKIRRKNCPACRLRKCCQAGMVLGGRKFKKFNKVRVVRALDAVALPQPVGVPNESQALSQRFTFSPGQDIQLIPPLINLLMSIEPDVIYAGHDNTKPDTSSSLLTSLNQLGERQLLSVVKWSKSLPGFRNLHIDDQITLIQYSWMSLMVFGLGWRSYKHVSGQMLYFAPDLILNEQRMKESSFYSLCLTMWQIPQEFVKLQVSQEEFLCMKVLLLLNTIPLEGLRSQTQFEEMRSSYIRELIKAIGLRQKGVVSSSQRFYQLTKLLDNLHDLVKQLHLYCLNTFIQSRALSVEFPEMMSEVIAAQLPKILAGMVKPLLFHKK
Outline: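 PR-UAS-bla HEK 293T cells carrying a UAS-driven beta-lactamase reporter were seeded in medium with 2% charcoal-stripped FBS, preincubated 6 hr at 37C, then exposed to compounds in DMSO for 16 hr; agonism was read by LiveBLAzer B/G FRET fluorescence.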

[4] = qHTS assay to identify small molecule antagonists of the progesterone receptor (PR) signaling pathway - cell viability counter screen (AID 1346798); also: series mostly up to about 92 µM; nearly all actives have a fitted effect of over 50% in size
Outline: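 PR-UAS-bla HEK293T cells in medium with 2% charcoal-stripped FBS were treated with compounds plus R5020 for 16 hr at 37C. Cell viability was then read by CellTiter-Glo luminescence after 30 min at room temperature in the same wells.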

[5] = qHTS assay to identify small molecule antagonists of the TGF-beta/Smad signaling pathway - cell viability counter screen (AID 1346824); also: nearly all actives have a fitted effect of over 50% in size; also: potency is read from the fitted curve at half-maximal effect
Outline: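 Cytotoxicity counter-screen run in the same wells as the beta-lactamase Smad reporter read: CellTiter-Glo luminescence after 30 min at room temperature. HEK 293T SBE-bla cells had 5 hr compound exposure at 37 C with TGF-beta1 (0.25 ng/mL stock).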

[6] = molecular target: Thyrotropin-releasing hormone receptor (Homo sapiens) (UniProt P34981); assay: qHTS assay to identify small molecule antagonists of the thyrotropin-releasing hormone receptor (TRHR) signaling pathway (AID 1346877; active = well fitted inhibition curve with a large enough effect in the repeat runs, not every such curve was filed as active; also: series mostly up to about 51 µM)
Sequence of Thyrotropin-releasing hormone receptor (Homo sapiens) (P34981 whole entry, looked up): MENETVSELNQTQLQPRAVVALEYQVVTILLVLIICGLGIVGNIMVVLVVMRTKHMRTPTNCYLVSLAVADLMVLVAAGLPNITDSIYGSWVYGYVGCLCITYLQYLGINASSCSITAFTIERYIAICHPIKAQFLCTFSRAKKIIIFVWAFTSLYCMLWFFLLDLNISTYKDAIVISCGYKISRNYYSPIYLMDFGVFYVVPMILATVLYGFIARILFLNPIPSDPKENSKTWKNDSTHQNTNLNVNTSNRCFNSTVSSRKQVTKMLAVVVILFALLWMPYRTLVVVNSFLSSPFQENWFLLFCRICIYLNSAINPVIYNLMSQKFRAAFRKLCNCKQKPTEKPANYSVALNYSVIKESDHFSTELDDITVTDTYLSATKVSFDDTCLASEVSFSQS
Outline: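 Calcium signal in dye-loaded TRHR/HEK293 cells; compounds added 5 min before TRH (1 nM final); fluorescence monitored 3 min at 1 s steps.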

[7] = molecular target: Thyrotropin-releasing hormone receptor (Homo sapiens) (UniProt P34981); assay: qHTS assay to identify small molecule agonists of the thyrotropin-releasing hormone receptor (TRHR) signaling pathway (AID 1346891; calls by dose curve; also: series mostly up to about 58 µM)
Outline: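 TRHR-expressing HEK293 cells were plated 18 h at 37 °C/5% CO2, loaded with calcium dye 2 h at 37 °C, then given compound in DMSO; fluorescence was read kinetically for 3 min at 1 s intervals.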

[8] = Caspase-3/7 induction in HepG2 cells by small molecules, qHTS assay (AID 1346978); also: nearly all actives have a fitted effect of over 15% in size
Outline: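 Caspase-3/7 induction was measured by Caspase-Glo 3/7 luminescence (30 min, room temperature) after a 17 hr compound exposure of wild-type HepG2 cells seeded at 2,000 per well and pre-incubated 5 hr.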

[9] = Caspase-3/7 induction in CHO-K1 cells by small molecules, qHTS assay (AID 1346980); also: nearly all actives have a fitted effect of over 15% in size
Outline: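 Luminescent Caspase-Glo 3/7 read (30min, room temperature) quantified apoptosis induction. Cells were wild-type CHO-K1, treated with compound for 17hr at 37 C and 5% CO2.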

[10] = molecular target: Nuclear receptor subfamily 1 group I member 2 (Homo sapiens) (UniProt O75469); assay: Human pregnane X receptor (PXR) small molecule agonists, qHTS assay (AID 1346982); also: nearly all actives have a fitted effect of over 35% in size; also: potency is read from the fitted curve at half-maximal effect
Sequence of Nuclear receptor subfamily 1 group I member 2 (Homo sapiens) (O75469 whole entry, looked up): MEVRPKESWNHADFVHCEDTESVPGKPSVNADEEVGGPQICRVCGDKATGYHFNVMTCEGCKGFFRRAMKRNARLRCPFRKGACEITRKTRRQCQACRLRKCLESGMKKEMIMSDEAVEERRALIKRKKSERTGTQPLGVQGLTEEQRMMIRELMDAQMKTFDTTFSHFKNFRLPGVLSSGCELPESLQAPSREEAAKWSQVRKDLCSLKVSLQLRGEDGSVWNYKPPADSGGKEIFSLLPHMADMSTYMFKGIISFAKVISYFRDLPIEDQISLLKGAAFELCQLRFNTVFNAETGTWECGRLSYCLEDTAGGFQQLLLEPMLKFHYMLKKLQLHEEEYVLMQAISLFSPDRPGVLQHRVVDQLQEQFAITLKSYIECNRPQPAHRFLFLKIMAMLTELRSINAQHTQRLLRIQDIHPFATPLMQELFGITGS
Outline: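 Tox21 qHTS; PXR-Luc HepG2; compounds pinned from DMSO; 24 hr, 37 C; ONE-Glo luciferase detection, 30 min room temperature.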

[11] = molecular target: Progesterone receptor (Homo sapiens) (UniProt P06401); assay: qHTS assay to identify small molecule antagonists of the progesterone receptor (PR) signaling pathway (AID 1346795; active = well fitted inhibition curve with a large enough effect in the signal ratio in the repeat runs, not every such curve was filed as active; the % refers to the signal ratio; also: potency is read from the fitted curve at half-maximal effect)
Outline: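 PR-UAS-bla HEK293T cells carrying a UAS-driven beta-lactamase reporter were plated in medium with 2% charcoal-stripped FBS and rested 6 hr at 37C. Compounds were added with 1 nM R5020 (final) for 16 hr, then FRET substrate loaded 2 hr at room temperature.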

[12] = qHTS assay to identify small molecule agonists of the progesterone receptor (PR) signaling pathway - cell viability counter screen (AID 1346799; calls by dose curve; also: nearly all actives have a fitted effect of over 45% in size; also: potency is read from the fitted curve at half-maximal effect)
Outline: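 PR-UAS-bla HEK293T cells, 3,000 per well in medium with 2% charcoal-stripped FBS, were preincubated 6 hr at 37C, then exposed to compounds for 16 hr; viability was read as CellTiter-Glo luminescence after 30 min at room temperature.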

[13] = qHTS assay to identify small molecule agonists of the TGF-beta/Smad signaling pathway - cell viability counter screen (AID 1346829); also: nearly all actives have a fitted effect of over 45% in size; also: potency is read from the fitted curve at half-maximal effect
Outline: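 CellTiter-Glo luminescence readout; SBE-bla HEK 293T cells, overnight plating, compound 5 hr at 37 C/5% CO2, then bla substrate 2 hr RT, then CellTiter-Glo 30 min RT.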

[14] = qHTS assay to identify small molecule agonists of the TGF-beta/Smad signaling pathway (AID 1346859; active = well fitted activation curve with a large enough effect in the signal ratio in the repeat runs, not every such curve was filed as active; the % refers to the signal ratio; also: series mostly up to about 77 µM)
Outline: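 HEK 293T cells stably carrying a beta-lactamase reporter driven by the Smad binding element were seeded overnight, exposed to DMSO-dissolved compounds for 5 hr at 37 C, 5% CO2, then loaded with FRET substrate for 2 hr at room temperature.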

[15] = Human pregnane X receptor (PXR) small molecule agonists, qHTS cell viability counter screen (AID 1346977); also: nearly all actives have a fitted effect of over 50% in size; also: potency is read from the fitted curve at half-maximal effect
Outline: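 PXR-Luc HepG2 cells in medium with 5% charcoal-stripped FBS were pre-incubated 5hr, then exposed to compounds for 24hr at 37C. Viability was read in the same wells by CellTiter-Fluor fluorescence, reagent added after 23hr with a 1hr incubation.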

[16] = Caspase-3/7 induction in HepG2 cells by small molecules, qHTS cell viability counter screen (AID 1346981); also: nearly all actives have a fitted effect of over 30% in size; also: potency is read from the fitted curve at half-maximal effect
Outline: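 After a 5-hr attachment period at 37 C and 5% CO2, wild-type HepG2 cells received compounds in DMSO. Sixteen hours later CellTiter-Fluor was dispensed and the fluorescent signal quantified after a further hour.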

[17] = molecular target: Nuclear receptor subfamily 1 group I member 2 (Rattus norvegicus) (UniProt Q9R1A7); assay: Rat pregnane X receptor (rPXR) activation by small molecules, qHTS assay (AID 1346983); conditions: rPXR luciferase reporter cells, One-Glo luminescence, 24 h; max activation: stronger effect = higher value; also: nearly all actives have a fitted effect of over 20% in size
Sequence of Nuclear receptor subfamily 1 group I member 2 (Rattus norvegicus) (Q9R1A7 whole entry, looked up): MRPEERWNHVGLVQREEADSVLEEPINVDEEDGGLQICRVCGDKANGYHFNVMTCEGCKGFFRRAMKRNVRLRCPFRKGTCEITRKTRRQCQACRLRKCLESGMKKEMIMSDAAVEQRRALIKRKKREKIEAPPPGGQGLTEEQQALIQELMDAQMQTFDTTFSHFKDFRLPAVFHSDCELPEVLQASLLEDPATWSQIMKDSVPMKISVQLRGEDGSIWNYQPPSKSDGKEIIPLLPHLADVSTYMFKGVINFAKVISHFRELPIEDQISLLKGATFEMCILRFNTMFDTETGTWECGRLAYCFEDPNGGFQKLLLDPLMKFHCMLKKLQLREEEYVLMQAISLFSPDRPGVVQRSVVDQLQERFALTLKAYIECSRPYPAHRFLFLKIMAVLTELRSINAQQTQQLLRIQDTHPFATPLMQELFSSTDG
Outline: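 Luminescent readout (One-Glo luciferase, 30 min room temperature) followed 24 hr compound treatment at 37 C of rPXR cells plated 2,000 per well and preincubated 5hr; qHTS format with compounds delivered in DMSO.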

[18] = molecular target: Nuclear receptor subfamily 1 group I member 2 (Homo sapiens) (UniProt O75469); assay: CYP3A4 induction through human pregnane X receptor (PXR) by small molecules, qHTS assay (AID 1346984); also: nearly all actives have a fitted effect of over 40% in size
Outline: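 Cells (DPX-2; HepG2 with PXR element plus CYP3A4-promoter luciferase) settled 5hr, then were treated 24hr at 37C. A 3hr, 3uM-final Luciferin-IPA step preceded luminescence measurement with One-Glo.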

[19] = molecular target: Nuclear receptor subfamily 1 group I member 2 (Homo sapiens) (UniProt O75469); assay: Human pregnane X receptor (PXR) activation by small molecules, qHTS assay (AID 1346985); also: nearly all actives have a fitted effect of over 40% in size
Outline: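 DPX-2 cells (HepG2 co-transfected with a PXR response element and a CYP3A4-promoter luciferase construct) were seeded at 2,000 per well, rested 5 hr at 37C, then exposed to DMSO-dissolved compounds for 24 hr. Activation was read as luciferase luminescence.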

[20] = Caspase-3/7 induction in CHO-K1 cells by small molecules, qHTS cell viability counter screen (AID 1346979); also: nearly all actives have a fitted effect of over 35% in size; also: potency is read from the fitted curve at half-maximal effect
Outline: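 Wild-type CHO-K1 cells were seeded at 1,500 per well, rested 5hr at 37 C, then exposed to compounds in DMSO. After 16hr, CellTiter-Fluor reagent was added and fluorescence read 1hr later as the viability measure.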

SMILES	Potency [1]	Potency [2]	Potency [3]	Potency [4]	Potency [5]	Potency [6]	Potency [7]	Potency [8]	Potency [9]	Potency [10]	Potency [11]	Potency [12]	Potency [13]	outcome [14]	Potency [15]	Potency [16]	max activation [17]	Potency [18]	Potency [19]	Potency [20]
CO/N=C(/C(=O)OC)c1ccccc1COc1ccccc1C	inactive	inactive	inactive	inactive	inactive	inactive	inactive	inactive	inactive	8.63 µM (active)										
O=[N+]([O-])C(Br)(CO)CO	inactive	inactive	inactive		inactive	inactive	inactive	inactive	inactive	inactive	inactive	inactive	inactive	inactive	inactive	inactive	-5.03% (inactive)	inactive	inactive	
O=S(=O)(O)C(F)(F)C(F)(F)C(F)(F)C(F)(F)F	inactive	inactive	inactive	inactive	inactive			inactive	inactive	inactive			inactive	inactive						54.5 µM (active)
O=[N+]([O-])c1ccc(F)c([N+](=O)[O-])c1	inactive	30.9 µM (active)	inactive			inactive	inactive	inactive	inactive	inactive	inactive		inactive		27.6 µM (active)	27.6 µM (active)	-9.38% (inactive)	inactive	inactive	24.6 µM (active)
C=CC(C)=O	inactive	inactive	inactive	inactive	inactive	inactive	inactive	inactive	inactive	inactive		inactive	inactive	inactive		inactive				
CCCCc1c(C)nc(NCC)nc1OS(=O)(=O)N(C)C	inactive	48.6 µM (active)	inactive		inactive	inactive	inactive	inactive	inactive	9.69 µM (active)	27.3 µM (active)		inactive	inactive	61.1 µM (active)	61.1 µM (active)				61.1 µM (active)
CCOP(=S)(OCC)Oc1cc(Cl)c(Br)cc1Cl	inactive	inactive	inactive	inactive				inactive	inactive	61.1 µM (active)		inactive	inactive	inactive						inactive
COC(=O)C(C)N(C(=O)Cc1ccccc1)c1c(C)cccc1C (stereo unspecified)	inactive	inactive	inactive	inactive	inactive	inactive	inactive	inactive	inactive	10.9 µM (active)			inactive		inactive	inactive				
Cc1ccccc1C(=O)Nc1cccc(OC(C)C)c1	inactive	inactive	inactive		inactive	inactive	inactive	inactive	inactive	13.7 µM (active)			inactive	inactive	inactive	inactive				
OCCCBr	inactive	inactive	inactive		inactive	inactive	inactive	inactive	inactive	inactive			inactive	inactive						inactive
CC(C)N(C(=O)COc1nnc(C(F)(F)F)s1)c1ccc(F)cc1	inactive	inactive	inactive	inactive	inactive			inactive	inactive				inactive	inactive	inactive	inactive				inactive
Cc1c(F)c(F)c(COC(=O)C2C(/C=C(\Cl)C(F)(F)F)C2(C)C)c(F)c1F (stereo unspecified)	inactive	inactive	inactive	inactive		inactive	inactive			13.7 µM (active)		inactive	inactive	inactive	inactive	inactive				inactive
CC(C)(Cl)[N+](=O)[O-]	inactive	inactive	inactive	inactive	inactive	inactive	inactive	inactive	inactive				inactive		inactive	inactive				inactive
COP(=S)(OC)Oc1ccc([N+](=O)[O-])cc1Cl	inactive	48.6 µM (active)	inactive		inactive	inactive	inactive	inactive	inactive	inactive	inactive	inactive	inactive	inactive	34.4 µM (active)	61.1 µM (active)				68.6 µM (active)
Oc1ccc(Cl)c(Cl)c1Cl	inactive	inactive	inactive		inactive	inactive	inactive		inactive	63.4 µM (active)			inactive	inactive						
O=[Se]=O	inactive	21.5 µM (active)	inactive	inactive	9.7 µM (active)	inactive	inactive	inactive	inactive	inactive		inactive	4.86 µM (active)			21.5 µM (active)				
CCCCOC(=O)c1ccccc1C(=O)OCc1ccccc1	inactive	inactive	inactive	inactive	inactive	inactive	inactive		inactive	inactive and 21.7 µM (active)		inactive	inactive	inactive	inactive and 48.6 µM (active)					inactive
N#CCC#N	inactive	inactive	inactive		inactive	inactive	inactive	inactive			inactive	inactive	inactive	inactive						30.6 µM (active)
O=[N+]([O-])c1cc(C(F)(F)F)cc([N+](=O)[O-])c1Cl	inactive	30.8 µM (active)	inactive		inactive	inactive	inactive	inactive				13.7 µM (active)	inactive	inactive						68.9 µM (active)
CC(C)=CCOc1c2occc2cc2ccc(=O)oc12	inactive	inactive	inactive	inactive	inactive	inactive	inactive	inactive	inactive	inactive		inactive	inactive	inactive		inactive				
